Assay results reported in PubChem BioAssay (EPA / NIEHS).
Active and inactive are the calls of the source. The calls were made as follows: active = hit-call score of the fitted dose curve at least 0.9, where 1 is the maximum; inactive = score below 0.9.

Target: Nuclear respiratory factor 1 (Homo sapiens) (UniProt Q16656)
Test: ATG_NRF1_CIS: Attagene CIS-FACTORIAL HepG2 Assay for human Nuclear Respiratory Factor 1 (NRF1) Orphan Gene (AID 2282987)
Details: HepG2 NRF1 cis-element reporter, Attagene multiplex; actives raise or lower the signal
Outline: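 HepG2 cells transiently transfected with multiple reporter transcription units under cis-regulatory promoter control, so endogenous transcription-factor activity is read. After 24 h compound exposure, reporter mRNA quantified by RT-PCR, fluorescent labelling, HpaI digestion and capillary electrophoresis; bidirectional fitting versus DMSO.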

Sequence of Nuclear respiratory factor 1 (Homo sapiens) (Q16656 whole entry, looked up): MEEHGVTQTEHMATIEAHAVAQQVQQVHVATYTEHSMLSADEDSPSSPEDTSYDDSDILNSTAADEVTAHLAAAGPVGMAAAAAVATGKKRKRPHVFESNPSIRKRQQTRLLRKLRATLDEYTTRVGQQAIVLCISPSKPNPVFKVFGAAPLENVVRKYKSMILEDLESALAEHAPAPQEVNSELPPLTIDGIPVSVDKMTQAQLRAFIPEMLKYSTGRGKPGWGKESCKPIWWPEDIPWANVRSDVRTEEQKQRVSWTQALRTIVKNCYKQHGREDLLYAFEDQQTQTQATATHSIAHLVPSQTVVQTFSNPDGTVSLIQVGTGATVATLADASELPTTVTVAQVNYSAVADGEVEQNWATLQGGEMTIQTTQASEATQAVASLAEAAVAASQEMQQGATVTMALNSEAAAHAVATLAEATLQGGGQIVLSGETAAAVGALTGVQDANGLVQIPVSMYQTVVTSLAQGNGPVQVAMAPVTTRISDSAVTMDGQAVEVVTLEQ

SMILES | outcome | AC50
Nc1ccc(-c2ccc(N)c(N)c2)cc1N | inactive | –
CCOP(O)OCC | inactive | –
C#CC1(O)CCCCC1 | inactive | –
O=c1[nH]c(Cl)c(Cl)cc1Cl | inactive | –
CCC(C)c1cc(C(C)(C)C)cc(-n2nc3ccccc3n2)c1O (centres undefined) | inactive | –
[CH3][Sn]([Cl])([Cl])[Cl] | inactive | –
Nc1c(Cl)c(Cl)c(Cl)c(Cl)c1Cl | inactive | –
COC(=O)c1ccccc1S(=O)(=O)NC(=O)Nc1nc(C)cc(C)n1 | inactive | –
Nc1ccccc1C(=O)OCCc1ccccc1 | inactive | –
N#Cc1cccc(C#N)c1 | inactive | –
O=C(O)CCCc1ccc(N(CCCl)CCCl)cc1 | inactive | –
Nc1cc(Cl)cc(Cl)c1 | inactive | –
COc1ncc(F)c2nc(S(=O)(=O)Nc3c(F)cccc3F)nn12 | inactive | –
COC(C)(C)CCC[C@H](C)C/C=C/C(C)=C/C(=O)OC(C)C | inactive | –
[CH3][Sn]([CH3])([Cl])[Cl] | inactive | –
BrCBr | inactive | –
CCc1cccc(C)c1N(C(=O)CCl)[C@@H](C)COC | inactive | –
O=P1(NCCCl)OCCCN1CCCl (centres undefined) | inactive | –
CC(Cc1ccc(C(C)(C)C)cc1)CN1C[C@@H](C)O[C@@H](C)C1 (some centres undefined) | inactive | –
O=C(O)c1cc[c]([Hg][Cl])cc1 | inactive | –

SMILES | outcome | AC50
C[N+](C)(C)CC(=O)O | inactive | –
O=S(=O)(c1ccccc1)c1ccccc1 | inactive | –
Clc1ccc(-c2ccccc2)cc1 | inactive | –
CN(C)C(=O)C(c1ccccc1)c1ccccc1 | inactive | –
C=CCc1ccc(OC(=O)Cc2ccccc2)c(OC)c1 | inactive | –
O=P(O)(Oc1ccccc1)Oc1ccccc1 | inactive | –
CC1CCCC1.[C-]#[O+].[C-]#[O+].[C-]#[O+].[Mn] | inactive | –
O=C(O)COc1ccccc1 | inactive | –
[Cl][Sb]([Cl])[Cl] | inactive | –
CCC(=O)c1ccc(Cl)cc1 | inactive | –
Cc1ccc(N(SC(F)(Cl)Cl)S(=O)(=O)N(C)C)cc1 | inactive | –
CC1(C)CC(=O)CC(C)(C)N1[O] | inactive | –
SCc1ccco1 | inactive | –
O=CNC(N1CCN(C(NC=O)C(Cl)(Cl)Cl)CC1)C(Cl)(Cl)Cl (centres undefined) | inactive | –
Oc1cc(Cl)ccc1Cl | inactive | –
O=[N+]([O-])c1cc(C(F)(F)F)c(Cl)c([N+](=O)[O-])c1Cl | inactive | –
C[C@]12CCC(=O)C(O)=C1CC[C@@H]1[C@@H]2CC[C@]2(C)C(=O)CC[C@@H]12 | inactive | –
CSc1nc(N=[N+]=[N-])nc(NC(C)C)n1 | inactive | –
O=[N+]([O-])O.O=[N+]([O-])O.[Cd] | – | 4.62 µM (active)
